Laboratory results as given in PubChem BioAssay AID1159580 (chemical genetic matrix, 2015).
“And” between values parts separate entries of the source, which are not always exact repeats. Equal values may be shown once. The campaign covered roughly 5,500 compounds. About 2,000 (36%) were called active. About 18% were inconclusive and are not listed. Rule as the data show it: active = normalized growth mostly below about 0.91 (no sharp cut-off); inconclusive = no clear call, values can overlap the other calls; inactive = mostly above about 0.92. The list shows a part of the results.

Assay: chemical genetic growth profiling, strain panel (AID 1159580);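 also: tested at 20 µM; growth read once vehicle control cultures reached saturation at 30 °C; 1 = growth at the plate median or of vehicle wells; lower values mean less growth of the strain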
Details: growth OD

Measured: normalized growth

Cc1cc(O)c2c(c1)Cc1cccc(O)c1C2=O
active: S. cerevisiae deletion strains, locus YEL061C, strain CIN8, stronger effect = lower value 0.848 | S. cerevisiae deletion strains, locus YGR229C, strain SMI1, stronger effect = lower value 0.677 | S. cerevisiae deletion strains, locus YIL066C, strain RNR3, stronger effect = lower value 0.717 | S. cerevisiae deletion strains, locus YIR030C, strain dcg1, stronger effect = lower value 1.1 [resistant] | S. cerevisiae deletion strains, locus YJL187C, strain SWE1 (second series), stronger effect = lower value 0.742 | S. cerevisiae deletion strains, locus YKR001C, strain vps1, stronger effect = lower value 0.865 | S. cerevisiae deletion strains, locus YLR039C, strain RIC1, stronger effect = lower value 0.261 | S. cerevisiae deletion strains, locus YLR262C, strain YPT6, stronger effect = lower value 0.517 | S. cerevisiae deletion strains, locus YOL006C, strain TOP1, stronger effect = lower value 0.261 | S. cerevisiae deletion strains, locus YPL055C, strain LGE1, stronger effect = lower value 0.753 | S. cerevisiae strains, strain wild type, stronger effect = lower value 0.881
0.573 (active) and 1.05 (inactive): S. cerevisiae deletion strains, locus YJL095W, strain BCK1, stronger effect = lower value
inactive: S. cerevisiae deletion strains, locus YAL013W, strain DEP1, stronger effect = lower value 0.978 | S. cerevisiae deletion strains, locus YBR021W, strain FUR4, stronger effect = lower value 1.09 | S. cerevisiae deletion strains, locus YBR229C, strain ROT2, stronger effect = lower value 1.02 | S. cerevisiae deletion strains, locus YCL029C, strain bik1, stronger effect = lower value 1.01 | S. cerevisiae deletion strains, locus YDL035C, strain GPR1, stronger effect = lower value 0.978 | S. cerevisiae deletion strains, locus YDL074C, strain BRE1, stronger effect = lower value 0.832 | S. cerevisiae deletion strains, locus YDL101C, strain DUN1, stronger effect = lower value 0.951 | S. cerevisiae deletion strains, locus YDL134C, strain PPH21, stronger effect = lower value 0.992 | S. cerevisiae deletion strains, locus YDL185W, strain tfp1, stronger effect = lower value 1 | S. cerevisiae deletion strains, locus YDL192W, strain arf1, stronger effect = lower value 1.02 | S. cerevisiae deletion strains, locus YDR101C, strain arx1, stronger effect = lower value 1.01 | S. cerevisiae deletion strains, locus YDR150W, strain NUM1, stronger effect = lower value 1.02 | S. cerevisiae deletion strains, locus YDR162C, strain NBP2, stronger effect = lower value 0.905 | S. cerevisiae deletion strains, locus YDR318W, strain mcm21, stronger effect = lower value 0.982 | S. cerevisiae deletion strains, locus YDR388W, stronger effect = lower value 0.998 | S. cerevisiae deletion strains, locus YDR502C, strain sam2, stronger effect = lower value 1 | S. cerevisiae deletion strains, locus YER110C, stronger effect = lower value 1.01 | S. cerevisiae deletion strains, locus YER155C, strain BEM2, stronger effect = lower value 1.02 | S. cerevisiae deletion strains, locus YER167W, strain BCK2, stronger effect = lower value 0.941 | S. cerevisiae deletion strains, locus YGL078C, strain dbp3, stronger effect = lower value 1.02 | S. cerevisiae deletion strains, locus YGL086W, strain mad1, stronger effect = lower value 0.979 | S. cerevisiae deletion strains, locus YGL248W, strain PDE1, stronger effect = lower value 0.958 | S. cerevisiae deletion strains, locus YGR078C, strain PAC10, stronger effect = lower value 0.979 | S. cerevisiae deletion strains, locus YGR135W, strain pre9, stronger effect = lower value 1.02 | S. cerevisiae deletion strains, locus YGR252W, strain gcn5, stronger effect = lower value 0.914 | S. cerevisiae deletion strains, locus YHR030C, strain SLT2, stronger effect = lower value 0.96 and 1.05 | S. cerevisiae deletion strains, locus YHR079C, strain IRE1 (second series), stronger effect = lower value 1.02 | S. cerevisiae deletion strains, locus YHR079C, strain IRE1, stronger effect = lower value 1.04 | S. cerevisiae deletion strains, locus YHR094C, strain hxt1, stronger effect = lower value 1.01 | S. cerevisiae deletion strains, locus YHR129C, strain ARP1, stronger effect = lower value 0.926 | S. cerevisiae deletion strains, locus YHR200W, strain rpn10, stronger effect = lower value 1.05 | S. cerevisiae deletion strains, locus YIL073C, strain SPO22, stronger effect = lower value 0.898 | S. cerevisiae deletion strains, locus YIL125W, strain kgd1, stronger effect = lower value 0.998 | S. cerevisiae deletion strains, locus YJL134W, strain LCB3, stronger effect = lower value 1.01 | S. cerevisiae deletion strains, locus YJL168C, strain set2, stronger effect = lower value 1 | S. cerevisiae deletion strains, locus YJR043C, strain POL32, stronger effect = lower value 1.01 | S. cerevisiae deletion strains, locus YJR066W, strain TOR1, stronger effect = lower value 0.938 | S. cerevisiae deletion strains, locus YJR075W, strain HOC1, stronger effect = lower value 0.971 | S. cerevisiae deletion strains, locus YKL009W, strain mrt4, stronger effect = lower value 1.05 | S. cerevisiae deletion strains, locus YKL068W, stronger effect = lower value 1.02 | S. cerevisiae deletion strains, locus YKL085W, strain MDH1 (second series), stronger effect = lower value 1.03 | S. cerevisiae deletion strains, locus YKL085W, strain MDH1, stronger effect = lower value 1.03 | S. cerevisiae deletion strains, locus YKL190W, strain CNB1, stronger effect = lower value 0.995 | S. cerevisiae deletion strains, locus YLR058C, strain SHM2, stronger effect = lower value 0.922 | S. cerevisiae deletion strains, locus YLR102C, strain apc9, stronger effect = lower value 1.05 | S. cerevisiae deletion strains, locus YLR113W, strain HOG1, stronger effect = lower value 1.05 | S. cerevisiae deletion strains, locus YLR268W, strain sec22, stronger effect = lower value 0.93 | S. cerevisiae deletion strains, locus YLR330W, strain CHS5, stronger effect = lower value 0.957 | S. cerevisiae deletion strains, locus YLR342W, strain FKS1 (second series), stronger effect = lower value 0.918 | S. cerevisiae deletion strains, locus YLR371W, strain rom2, stronger effect = lower value 1.02 | S. cerevisiae deletion strains, locus YLR418C, strain cdc73, stronger effect = lower value 0.902 | S. cerevisiae deletion strains, locus YML016C, strain PPZ1, stronger effect = lower value 0.999 | S. cerevisiae deletion strains, locus YML032C, strain rad52, stronger effect = lower value 0.906 | S. cerevisiae deletion strains, locus YML124C, strain tub3, stronger effect = lower value 1.03 | S. cerevisiae deletion strains, locus YMR078C, strain ctf18, stronger effect = lower value 0.974 | S. cerevisiae deletion strains, locus YMR223W, strain ubp8, stronger effect = lower value 1.06 | S. cerevisiae deletion strains, locus YMR307W, strain GAS1, stronger effect = lower value 0.874 | S. cerevisiae deletion strains, locus YNL067W, strain RPL9B, stronger effect = lower value 0.932 | S. cerevisiae deletion strains, locus YNL183C, strain NPR1, stronger effect = lower value 0.967 | S. cerevisiae deletion strains, locus YNL233W, strain BNI4, stronger effect = lower value 0.946 | S. cerevisiae deletion strains, locus YNL250W, strain rad50, stronger effect = lower value 0.962 | S. cerevisiae deletion strains, locus YNL271C, strain bni1, stronger effect = lower value 1.01 | S. cerevisiae deletion strains, locus YNL298W, strain CLA4, stronger effect = lower value 0.999 | S. cerevisiae deletion strains, locus YNL307C, strain MCK1, stronger effect = lower value 1 | S. cerevisiae deletion strains, locus YNL322C, strain KRE1, stronger effect = lower value 0.987 | S. cerevisiae deletion strains, locus YNR052C, strain pop2, stronger effect = lower value 0.949 | S. cerevisiae deletion strains, locus YOL012C, strain htz1 0.675 | S. cerevisiae deletion strains, locus YOL147C, strain pex11, stronger effect = lower value 1.05 | S. cerevisiae deletion strains, locus YOR061W, strain CKA2, stronger effect = lower value 0.995 | S. cerevisiae deletion strains, locus YOR069W, strain VPS5, stronger effect = lower value 0.951 | S. cerevisiae deletion strains, locus YOR136W, strain idh2, stronger effect = lower value 1 | S. cerevisiae deletion strains, locus YOR144C, strain elg1, stronger effect = lower value 1.06 | S. cerevisiae deletion strains, locus YOR184W, strain ser1, stronger effect = lower value 0.984 | S. cerevisiae deletion strains, locus YOR231W, strain MKK1, stronger effect = lower value 1.07 | S. cerevisiae deletion strains, locus YOR316C, strain cot1, stronger effect = lower value 1.06 | S. cerevisiae deletion strains, locus YPL241C, strain CIN2, stronger effect = lower value 0.982 | S. cerevisiae deletion strains, locus YPL256C, strain CLN2, stronger effect = lower value 1.09 | S. cerevisiae deletion strains, locus YPR119W, strain clb2, stronger effect = lower value 1.05 | S. cerevisiae deletion strains, locus YPR141C, strain kar3, stronger effect = lower value 1.02 | S. cerevisiae deletion strains, locus YPR163C, strain tif3, stronger effect = lower value 0.982 | S. cerevisiae deletion strains, locus YPR167C, strain met16, stronger effect = lower value 1.06 | S. cerevisiae deletion strains, strain wtn01, stronger effect = lower value 0.997
